Fh CTSL1 inh = counter-screen for PFM18AAP inhibitors: inhibitors of F. hepatica cathepsin L1. AID 1906. 0.49% of 300,000 active. recombinant F. hepatica cathepsin L1, Z-Leu-Arg-MCA fluorescence. inhibition, % at 5.96 µM;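 active = inhibition above the mean of all tested compounds plus 3 SD, set per screening campaign, cut at about 17% in these data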;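 note: 0% = plate median of test compound wells and 100% = 1 µM Z-Phe-Ala-diazomethylketone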
PHOSPHO1 inh = PHOSPHO1 (human) inhibition; 1.1% of 290,000 active; inhibition, % at 13.3 µM; recombinant PHOSPHO1, absorbance phosphatase assay; in the data active = inhibition above about 60%
HNF4A DNA FP = change in binding of human HNF4 alpha to DNA; HNF4a-FITC DNA binding, fluorescence polarization, 1 h; activity change, % at 10 µM; 0.3% of 360,000 active; in the data active = activity change above about 30%, passing the limit was not always enough
Target sequence (P41235 whole entry, looked up): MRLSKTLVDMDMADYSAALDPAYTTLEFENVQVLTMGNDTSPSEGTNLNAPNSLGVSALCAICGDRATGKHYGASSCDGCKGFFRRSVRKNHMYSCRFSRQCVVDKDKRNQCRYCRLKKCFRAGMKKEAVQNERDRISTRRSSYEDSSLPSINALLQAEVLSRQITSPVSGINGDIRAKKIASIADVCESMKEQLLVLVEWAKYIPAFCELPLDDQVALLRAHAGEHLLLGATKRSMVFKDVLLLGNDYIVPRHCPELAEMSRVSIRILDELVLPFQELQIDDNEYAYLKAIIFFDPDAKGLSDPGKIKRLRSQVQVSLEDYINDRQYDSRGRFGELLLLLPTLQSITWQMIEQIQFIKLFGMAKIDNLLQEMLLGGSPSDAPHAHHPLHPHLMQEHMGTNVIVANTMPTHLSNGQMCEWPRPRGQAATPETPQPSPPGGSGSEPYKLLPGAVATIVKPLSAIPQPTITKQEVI
TPT1 inh = inhibitors of Candida albicans tRNA 2'-phosphotransferase TPT1 | recombinant caTPT1, FP RNA substrate dephosphorylation | inhibition, % at 5 µM | 0.81% of 300,000 active | AID 1962;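 active = inhibition above the mean of all tested compounds plus 3 SD, set per screening campaign, cut at about 24% in these data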;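 note: plate controls were DMSO alone for no effect and ferristatin control at 100 nM for full effect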
Rpn11 block = blocks the human proteasome subunit Rpn11; human 26S proteasome, Ub4-pepOG fluorescence polarization; 20S core pre-blocked with epoxomicin; inhibition, % at 20 µM; AID 588493; O00487; 0.59% of 360,000 active;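 active = inhibition at 20 µM, scaled to each plate's controls, above about 33%, limit read from the data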
CendR NRP1 mod = alters CendR peptide binding to human NRP-1; O14786; FAM-RPARPAR peptide binding to NRP-1, fluorescence polarization; inhibition, % at 25 µM; 0.85% of 360,000 active; AID 602438;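 active = inhibition or corrected inhibition above about 18%, plus a signal ratio from 0.5 to 1.5, limit read from the data, passing the limit was not always enough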
TPT1 inh confirm = confirmation of Candida albicans TPT1 inhibitors | AID 2149 | recombinant caTPT1, fluorescence polarization, RNase T1 coupled | shares compounds with TPT1 inh | 74% of 2,400 active | inhibition, % at 5 µM;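 active = inhibition above the primary screen limit, the mean inhibition of all tested compounds plus 3 SD, cut at about 25% in these data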
RNase T1 counter = counter-screen for TPT1 inhibitors: inhibitors of Aspergillus oryzae RNase T1 | 83% of 2,400 active | RNase T1 cleavage, fluorescence polarization, 1536-well | inhibition, % at 5 µM | AID 2153 | shares compounds with TPT1 inh;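 active = inhibition above the solvent-only control well mean plus 3 SD, limit set per screening run, cut at about 23% in these data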;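 note: plate controls were DMSO wells with enzyme for no effect and wells without RNase T1 for full effect; inhibitors block cleavage so intact labeled substrate keeps polarization high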
Target sequence (P00651 whole entry, looked up): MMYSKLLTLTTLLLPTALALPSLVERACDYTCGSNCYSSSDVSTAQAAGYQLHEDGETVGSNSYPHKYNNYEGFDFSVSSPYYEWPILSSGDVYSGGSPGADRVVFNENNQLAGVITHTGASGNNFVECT
* marks the source's active call; other numbers are inactive results; / = not tested or not shown. Rows were chosen to be rich in hits. Some 3.3% of all compounds tested hit in one or more screens of this group.

SMILES	Fh CTSL1 inh	PHOSPHO1 inh	HNF4A DNA FP	TPT1 inh	Rpn11 block	CendR NRP1 mod	TPT1 inh confirm	RNase T1 counter
CCN(CC)c1ccc2cc(/C(N)=N/NC(=O)c3cccs3)c(=O)oc2c1	-4.5	10.0	/	87.1*	/	/	108.0*	111.6*
CCn1c(=O)cc(SCC(=O)N2CCOCC2)c2ccccc21	-0.8	-0.5	-2.7	3.2	-5.6	-12.6	/	/
Cc1cc(C)nc(NC(=O)NC(=O)c2ccccc2)n1	-2.5	32.8	3.5	-3.8	3.9	14.7	/	/
O=C(NCC1OCCc2ccccc21)c1ccc(NC(=O)c2cccc(Br)c2)cc1 (centres undefined)	1.2	-33.9	-3.0	2.4	2.7	-0.1	/	/
COc1cc(OC)c(OC)cc1/C=C1\Oc2cc(OCC(=O)N3Cc4ccccc4C[C@H]3C(=O)O)ccc2C1=O	2.7	23.4	61.2*	73.4*	/	139.6	80.7*	84.5*
CC(=O)N1N=C(c2ccco2)CC1c1cccs1 (centres undefined)	0.7	-10.0	3.2	-3.1	0.8	-0.7	/	/
Cc1cc(/C=C2\SC(=S)N(Cc3ccco3)C2=O)c(C)n1-c1cccnc1	/	21.5	119.6	/	/	-39.5	/	/
Cc1ccc(CN=Cc2[nH]c3ccc(Br)c(Cl)c3c2O)cc1	2.5	5.5	46.0*	70.2*	9.2	95.2	130.4*	128.7*
CCCCN1C(=O)c2cccc3cc(O)cc(c23)C1=O	2.0	/	-5.7	37.3*	-8.2	5.9	42.0*	47.9*
COc1cc(/C=C2/C(=O)CNC2=O)ccc1O	0.4	3.2	3.4	29.9*	21.5	-23.2	54.6*	77.1*
Cc1ccc(S(=O)(=O)N(CC(O)CN2CCCCC2)c2ccccc2)cc1 (centres undefined)	-3.8	-6.6	3.3	-2.2	8.7	-1.7	/	/
CCOC(=O)C1(CC2CCCCO2)CCN(C(=O)Nc2ccc(C)c(C)c2)CC1 (centres undefined)	1.6	49.8	2.3	-2.2	3.2	-0.3	/	/
COc1ccccc1COC(=O)N/C=C/c1ccco1	-0.6	-12.3	16.7	42.1*	28.9	-70.1	19.6	24.8*
CCOc1ccc(NC(=S)N2CCCC2)cc1	/	17.8	3.3	/	-5.0	2.0	/	/
COc1cc(N2CCCC2)c(OC)cc1/C=C(/C#N)c1cccc(F)c1	5.4	7.8	89.1	143.5*	/	-151.5	145.2*	140.3*
CCN(CC)c1ccc2cc(C(C)=O)c(=O)oc2c1	8.7	1.5	/	130.8*	/	-39.8	109.0*	108.8*
N#Cc1cc(C(=O)c2ccccc2O)cn(-c2nccs2)c1=O	-1.6	0.1	7.8	43.7*	/	131.9	41.5*	52.0*
O=C(NCC(=O)N(Cc1ccco1)C(C(=O)NC1CCCC1)c1cccnc1)c1ccco1 (centres undefined)	2.4	/	-1.7	0.6	-2.7	6.9	/	/
CC(=O)NCCc1ccc(S(=O)(=O)Nc2ccc(NC(=O)c3ccc(F)cc3)cc2)cc1	2.4	36.0	0.8	-3.3	1.3	6.1	/	/
Cc1ccc(CN2CC34C=CC(O3)C(C(=O)NCc3ccc5c(c3)OCO5)C4C2=O)cc1 (centres undefined)	6.9	52.4	-0.7	3.1	-2.6	0.0	/	/
COc1ccc(C2=NN(C(=S)Nc3ccccc3)C(c3ccccc3)C2)cc1 (centres undefined)	0.7	-1.5	-0.7	-3.0	4.3	-5.1	/	/
COc1cccc(-c2ccc(SCC(=O)NCCc3ccccc3)nn2)c1	-8.5	-15.4	0.7	54.1*	-8.1	-1.1	2.9	5.8
O=C(CSc1ncn[nH]1)c1ccc2c(c1)OCCO2	1.2	-3.3	1.7	0.3	-2.5	-0.1	/	/
Cc1ccc(C)c(N2CCN(C(=O)CCS(=O)(=O)c3cccc4nonc34)CC2)c1	-22.4	0.1	0.8	-0.9	-2.5	4.0	/	/
Cn1c(N/N=C/c2c[nH]c3ccccc23)nc2ccccc21	3.5	37.9	-3.5	-0.4	15.6	-6.9	/	/
SMILES	Fh CTSL1 inh	PHOSPHO1 inh	HNF4A DNA FP	TPT1 inh	Rpn11 block	CendR NRP1 mod	TPT1 inh confirm	RNase T1 counter
Oc1c(/C=N/c2ccccn2)sc2ccccc12	2.8	10.6	14.5	44.8*	35.9	-58.2	56.6*	67.2*
N#C/C(=C\c1ccc(Sc2ccc(Cl)cc2)o1)c1nc2ccccc2[nH]1	4.3	3.5	13.7	52.3*	25.6	-29.6	51.1*	65.8*
O=C(Nc1ccc2nsnc2c1)N1CCCCC1	1.6	4.2	-0.8	-1.0	-3.8	8.0	/	/
Cc1cc(Br)ccc1SCC(=O)OCC(O)=C(C#N)c1nc2ccccc2[nH]1	/	/	18.7	/	38.0	-70.6	/	/
COc1cc(/C=C/C(=O)CC(=O)/C=C/c2ccc(O)c(OC)c2)ccc1O	0.5	-11.2	111.7	139.2*	/	141.3	146.6*	135.2*
COc1ccc(Nc2ccc3c(c2)=NC2(CCCCC2)[N+]=3[O-])cc1	-0.7	50.0	-4.9	-10.2	-13.3	16.5	/	/
CCN1C=C(Cc2ccc(OC)cc2)C2=C(C1)C(c1ccc(OC)cc1)C(C#N)=C(N)O2 (centres undefined)	-1.2	11.4	8.2	43.9*	29.0	-40.3	26.9*	34.8*
COc1ccc(Cl)cc1CN1CCN(c2nc(C)cc(C)c2C#N)CC1	0.1	10.5	-10.4	-38.9	-12.7	6.5	/	/
Cc1ccc(N=Cc2nc(/C=C/c3cccc([N+](=O)[O-])c3)oc2O)cc1	-1.3	-1.4	7.0	28.3*	7.5	-25.9	39.2*	51.2*
COc1ccc(CN2CCNC(=O)C2CC(=O)N2CCCN(C(C)=O)CC2)cc1OC (centres undefined)	-1.5	7.9	1.0	1.1	-5.9	3.7	/	/
CN(c1ccccc1)S(=O)(=O)c1cccc(NC(=O)CN2CCCc3ccccc32)c1	7.2	-49.6	10.1	37.1*	32.0	-31.5	25.0*	37.0*
Cc1ccc(Nc2nc(-c3ccccc3)c(CC(=O)O)s2)cc1	1.6	10.8	0.1	56.5*	17.9	-29.1	21.6	31.2*
CCn1c(SCC(N)=O)nnc1-c1ccc2c(c1)OCO2	-4.2	20.9	-3.9	-2.5	-3.0	7.9	/	/
O=C(O)c1cc(Cl)ccc1-c1ccc(/C=C/c2cc(C(F)(F)F)[nH]c(=O)n2)o1	5.7	32.8	75.7	61.7*	/	132.4	85.1*	91.2*
CCSc1nnc(-c2sc3nnc(-c4ccccc4)c(-c4ccccc4)c3c2N)o1	1.2	-100.4	31.0	42.4*	-27.1	136.5	42.1*	51.3*
N#CC1=C(N)OC2=C(CC/C2=C\c2ccccc2)C1c1ccccc1 (centres undefined)	2.4	5.4	20.3	83.2*	/	67.0	84.7*	87.9*

High-throughput results as filed in PubChem.
